Screening data deposited in PubChem by several laboratories.
A selection: hits, their analogues and other compounds. The true share with any hit is near 2.3%.
Mcl1-Bid inh: Mcl-1/Bid binding inhibitors, primary screen, biochemical, TR-FRET, 1536-well; inhibition, % at 21.7 µM; AID 1021, 2008; Induced myeloid leukemia cell differentiation protein Mcl-1 (Homo sapiens), Q07820; TR-FRET Mcl-1/Bid-Dy647 peptide binding; 0.97% of 220,000 active;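 active = compounds that cut the binding signal by more than half at the single screening dose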;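 note: His-tagged Mcl-1 with europium anti-His antibody binding Bid BH3 peptide; 0% = Mcl-1 plus peptide wells and 100% = peptide-only wells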
Target sequence (Q07820 whole entry, looked up): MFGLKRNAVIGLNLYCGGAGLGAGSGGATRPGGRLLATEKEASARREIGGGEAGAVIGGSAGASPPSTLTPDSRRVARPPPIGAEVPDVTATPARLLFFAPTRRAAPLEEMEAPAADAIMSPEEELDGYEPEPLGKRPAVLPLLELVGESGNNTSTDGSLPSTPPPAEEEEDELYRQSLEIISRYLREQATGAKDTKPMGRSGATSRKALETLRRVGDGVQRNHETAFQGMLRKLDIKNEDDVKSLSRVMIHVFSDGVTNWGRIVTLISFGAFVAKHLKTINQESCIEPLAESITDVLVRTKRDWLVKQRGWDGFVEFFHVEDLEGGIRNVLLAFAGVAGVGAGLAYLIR
Bcl-xL primary: inhibitors of human Bcl-xL, primary screen, biochemical, fluorescence polarization, HTS; Bcl-2-like protein 1 (Homo sapiens), Q07817; inhibition, % at 10.9 µM; 0.7% of 320,000 active; GST-Bcl-xL / FITC-Bim BH3 peptide fluorescence polarization;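 active = inhibition above the mean of all tested compounds plus 3 SD, cutoff set per campaign, cut at about 30% in these data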;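 note: 0% = DMSO wells and 100% = unlabeled Bim-BH3 peptide competitor; inhibitors lower millipolarization by displacing the labeled peptide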
Target sequence (Q07817 whole entry, looked up): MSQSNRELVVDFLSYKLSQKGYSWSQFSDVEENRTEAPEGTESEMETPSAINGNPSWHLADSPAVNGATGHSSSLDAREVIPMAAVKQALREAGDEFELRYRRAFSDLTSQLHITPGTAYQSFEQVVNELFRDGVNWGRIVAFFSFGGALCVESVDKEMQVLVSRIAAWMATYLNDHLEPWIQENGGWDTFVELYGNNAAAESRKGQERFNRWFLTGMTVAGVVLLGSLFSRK
GLD-1 TGE inh: GLD-1/TGE RNA complex disruptors, primary screen, biochemical, fluorescence polarization | AID 2280, 2010 | Female germline-specific tumor suppressor gld-1 (Caenorhabditis elegans), Q17339 | purified GLD-1 + fluorescein TGE RNA | 0.44% of 320,000 active | inhibition, % at 5.96 µM;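 active = percent inhibition above a per-plate cutoff, the plate mean of test compounds plus 3 SD, cut at about 30% in these data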;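 note: 0% = DMSO wells with GLD-1 and probe and 100% = wells lacking GLD-1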
Mcl-1 Bim block: inhibitors of Bim peptide binding to Mcl-1, primary screen, biochemical, bead-based flow cytometry, multiplex. Bim peptide-Mcl-1 binding. inhibition, % at 10 µM. 0.1% of 190,000 active; in the data active = inhibition above about 40%;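 note: 0% = no compound tracer wells and 100% = peptide blocker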
MCL1-BIM inh: inhibitors of MCL1 binding to BIM-BH3, primary screen, biochemical, fluorescence polarization; Induced myeloid leukemia cell differentiation protein Mcl-1 (Homo sapiens), Q07820; GST-MCL1 / FITC-Bim-BH3 fluorescence polarization; inhibition, % at 10.9 µM; 0.68% of 320,000 active;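 active = inhibition above the mean inhibition of all tested compounds plus 3 SD, set per campaign, cut at about 40% in these data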;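 note: 0% = DMSO wells and 100% = unlabeled Bim-BH3 peptide control; higher means more loss of mP so more displacement of Bim peptide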
Mcl1-Noxa inh: Mcl-1/Noxa binding inhibitors, primary screen, biochemical, TR-FRET, 1536-well; inhibition, % at 21.7 µM; 1.5% of 220,000 active; AID 1022, 2008; Induced myeloid leukemia cell differentiation protein Mcl-1 (Homo sapiens), Q07820; TR-FRET Mcl-1/Noxa peptide binding, 2 h;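 active = compounds that cut the protein-peptide binding signal by more than 50% relative to plate controls in a single-dose test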;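 note: His-tagged Mcl-1 with rhodamine Noxa BH3 peptide and terbium anti-His antibody; 0% = Mcl-1 plus Noxa peptide wells and 100% = peptide-only wells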
Starred values were filed as active, the others as inactive; . = not tested or not shown.

SMILES	Mcl1-Bid inh	Bcl-xL primary	GLD-1 TGE inh	Mcl-1 Bim block	MCL1-BIM inh	Mcl1-Noxa inh
CC1(C)OC(=O)C(=Cc2ccc(-c3ccc(Cl)c(C(=O)O)c3)o2)C(=O)O1	-24	3	-5	-1	1	26
COc1ccc(CC2(CO)CCN(CC3=CC[C@H]4C[C@@H]3C4(C)C)CC2)cc1	-1	-2	6	0	-4	-13
O=C1NC(c2ccc(-c3ccccc3[N+](=O)[O-])o2)C(C(=O)c2ccc(F)cc2)C(O)(C(F)(F)F)N1 (centres undefined)	-3	1	0	-2	0	55*
COc1ccc(/C=N/NC(=O)CCN2CCN(c3ccccc3)CC2)c(OC)c1OC	-18	-1	-4	-3	-1	22
C=CCc1c(C)nc(SCC(N)=O)[nH]c1=O	10	-1	-13	0	-1	27
CSc1ccc(S(=O)(=O)N2CCC(C(=O)Nc3ccc(C(N)=O)cc3)CC2)cc1	.	1	2	.	1	.
COc1ccc(N=C2S/C(=C\c3ccc(OC(C)C(=O)O)c(OC)c3)C(=O)N2CCc2c[nH]c3ccccc23)cc1 (centres undefined)	-16	.	.	2	.	82*
O=c1oc2cc(OCc3ccc(F)cc3F)ccc2cc1-c1ccc2ccccc2n1	-9	9	3	-3	6	-7
CCCc1nc2c(C)ccc(C)c2c(N)c1CC	58*	6	4	0	6	22
O=C(/C=C/c1ccco1)Nc1cccc2cccnc12	-34	51*	30	4	37	32
CCc1nc(N)c(C#N)c(-c2ccc(OC)c(OC)c2)c1C	2	-6	4	0	-9	1
O=C(NCc1cccc(OC(F)(F)F)c1)C1CCC(=O)N(Cc2cccc(F)c2)C1 (centres undefined)	.	4	5	.	1	.
COc1ccc(CC(=O)NCc2cccs2)cc1	-14	1	4	0	3	63*
Cc1noc(C)c1S(=O)(=O)NC1CCN(Cc2ccccc2)CC1	-13	35*	9	0	32	-13
CCn1c(=O)c2ccccc2n(CC(=O)NC2CCCCC2)c1=O	.	1	-1	.	-4	.
Cc1nc(Nc2cccc(C(C)O)c2)c2nnn(Cc3ccccc3F)c2n1 (centres undefined)	-13	-3	1	0	-7	10
Cc1cc(/C=C2/C(=O)NN(c3ccccc3)C2=O)c(C)n1-c1cccc(O)c1	-20	11	7	-7	8	87*
CCOc1ccc(N2CC(O)=C(c3nc4ccccc4c(=O)[nH]3)C2=N)cc1	57*	5	9	0	-2	48
O=C(CCC1CCCN(Cc2ccc3c(c2)CCO3)C1)NCc1ccc(F)c(F)c1 (centres undefined)	-18	0	4	1	2	8
COc1ccc(CC(=O)O/N=C(\N)c2ccccc2)cc1OC	.	2	4	.	1	.
C=CCc1c(C)nc(SCCC)[nH]c1=O	3	3	1	-3	-4	98*
COc1ccc2[nH]c3c(=O)n(Cc4ccc(C(=O)N5CCCCCC5)cc4)c(=S)[nH]c3c2c1	-10	-13	4	-3	-3	60*
O=C1CCCC2=C1C(c1ccc(Br)cc1)c1c([nH]c(=S)[nH]c1=O)N2 (centres undefined)	-7	34*	8	-4	6	53*
CC(=O)Nc1cccc(NC(=O)CCNC(=O)c2ccc(Cl)cc2)c1	.	2	2	.	-6	.
CCC1=[N+](C)CCn2c(C)ccc21	-18	-11	-10	-3	-18	12
SMILES	Mcl1-Bid inh	Bcl-xL primary	GLD-1 TGE inh	Mcl-1 Bim block	MCL1-BIM inh	Mcl1-Noxa inh
CC1OC(OC2C(Oc3c(-c4ccc(O)cc4)oc4cc(O)cc(O)c4c3=O)OC(COC3O[C@@H](C)[C@H](O)[C@@H](O)C3O)C(O)C2O)C(O)C(O)C1O (some centres undefined)	.	3	0	.	1	.
CCOC(=O)C1CCN(S(=O)(=O)c2ccc(NC(=O)c3ccco3)cc2)CC1	.	-3	-2	.	-6	.
CCOC(=O)C1=C(COC(=O)/C=C/c2cccc([N+](=O)[O-])c2)NC(=O)NC1C (centres undefined)	.	5	-4	.	3	.
O=C(CCCn1cnc([N+](=O)[O-])n1)Nc1cccc2ccccc12	-15	3	1	-30	1	11
c1ccc(-c2ccc3ccccc3n2)cc1	.	-2	3	.	-1	.
O=C(O)Cc1sc(Nc2ccc(Cl)cc2)nc1-c1cccs1	-27	.	.	-6	.	73*
N#CC1(C#N)C(C(N)=O)C1c1ccccc1 (centres undefined)	-31	1	1	-1	0	5
Cc1ccccc1N/C(=C(/C(Cl)=C(Cl)Cl)[N+](=O)[O-])n1nnc2ccccc21	54*	5	-1	0	-1	38
O=[N+]([O-])c1c(NCCO)cc(N2CCCCCC2)c2nonc12	.	5	8	.	1	.
N=c1c(C(=O)NCc2ccco2)cc2c(=O)n3ccccc3nc2n1CCc1ccccc1	11	32*	12	13	20	68*
Clc1ccc(OCCN2CCCCC2)c(Cl)c1	75*	1	-1	2	4	35
COc1cc(/C=C(/C#N)c2nc(-c3cc4ccccc4oc3=O)cs2)cc([N+](=O)[O-])c1O	97*	.	.	.	.	98*
Cn1c(SCCC#N)nnc1-c1ccc(F)cc1	-34	5	7	-2	13	4
Nc1c(C(=O)NCC2CCCO2)sc2nc3c(c(-c4ccco4)c12)CC/C3=C\c1ccco1 (centres undefined)	80*	.	.	44*	.	98*
O=C1C=CC(=O)C(C2=C3C(=O)N(CCc4ccccc4)CC(=O)N3CCC2)=C1	-49	20	6	-7	20	84*
Cc1c(Cc2ccccc2)c(NCCN(C)C)n2c(nc3ccccc32)c1C#N	-19	3	1	.	7	79*
C/C(=N\NC(=S)NCc1ccccc1)c1ccc(C)o1	-23	3	0	-3	5	17
CC(=O)c1ccc(NC(=O)CSc2ccsc2[N+](=O)[O-])cc1	-35	.	.	-2	.	87*
Cc1cc(NC(=O)C(C)SCC(=O)N(C)CC(=O)Nc2ccc(Br)cc2C)no1 (centres undefined)	.	5	-3	.	6	.
C#CCOCCOCCOCCNc1nc(N2CCN(C(=O)[C@H](CCC(=O)O)n3cc(C(N)CC(C)C)nn3)CC2)nc(N2CCN(C(=O)[C@H](CCC(=O)O)n3cc(C(N)[C@H](C)CC)nn3)CC2)n1 (some centres undefined)	76*	1	5	1	3	36
O=C(CCOc1ccccc1)Nc1ccnn1C1CCN(CCc2ccccc2)CC1	.	-3	1	.	0	.
